SARS PLP yeast: qHTS of Yeast-based Assay for SARS-CoV PLP. S. cerevisiae expressing SARS-CoV PLpro, growth rescue. Potency, µM (highest dose often 32.9 µM), for inactives: at the top dose activity, positive = growth rescue, usual class: activators. actives 0.19% (n = 330,000). AID 485353, 2010; calls by dose curve; also: 0% is about no effect; nearly all actives have a fitted effect of over 55% in size
Sm TGR block: qHTS Assay for the Inhibitors of Schistosoma Mansoni Peroxiredoxins. AID 485364, 2010. Schistosoma mansoni thioredoxin glutathione reductase (TGR), Q962Y6. actives 3% (n = 360,000). Potency, µM (top dose mostly 114 µM), for the others: top-dose activity change, negative = inhibition, usual class: inhibitors. purified TGR, DTNB reduction, TNB absorbance 405 nm; also: % is scaled to controls: 0 for no effect and ±100 for the full control effect; nearly all actives have a fitted effect of over 60% in size
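First, TGR (20 nM dispensed) and NADPH were mixed with compound. Second, a 15 min room-temperature incubation followed. Third, further NADPH and then DTNB were added to start the reaction. Finally, TNB absorbance was monitored kinetically.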
NS1 function inh: qHTS Assay for Inhibitors of Influenza NS1 Protein Function; AID 2326, 2010; actives 0.4% (n = 270,000); Potency, µM (doses to about 46.1 µM), for inactives: top-dose activity, positive = more growth; calls by dose curve; also: actives are rising curves; nearly all actives have a fitted effect of over 50% in size
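A cell-based growth assay was used: compounds that relieve NS1-induced slow growth of budding yeast raise OD600. Assay medium was yeast nitrogen base with ammonium sulphate and -URA supplement, pH 6.0, with 2% galactose.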
LmPK inhibitor: qHTS Assay for Inhibitors of Leishmania Mexicana Pyruvate Kinase (LmPK); purified LmPK, Kinase-Glo ATP luminescence, 1 h; actives 0.37% (n = 290,000); Potency, µM (highest dose often 57.5 µM), without a hit: at the top dose activity change, negative = inhibition, hits mostly inhibitors; also: % is scaled to controls: 0 for no effect and ±100 for the full control effect
Target sequence (Q27686 whole entry, looked up): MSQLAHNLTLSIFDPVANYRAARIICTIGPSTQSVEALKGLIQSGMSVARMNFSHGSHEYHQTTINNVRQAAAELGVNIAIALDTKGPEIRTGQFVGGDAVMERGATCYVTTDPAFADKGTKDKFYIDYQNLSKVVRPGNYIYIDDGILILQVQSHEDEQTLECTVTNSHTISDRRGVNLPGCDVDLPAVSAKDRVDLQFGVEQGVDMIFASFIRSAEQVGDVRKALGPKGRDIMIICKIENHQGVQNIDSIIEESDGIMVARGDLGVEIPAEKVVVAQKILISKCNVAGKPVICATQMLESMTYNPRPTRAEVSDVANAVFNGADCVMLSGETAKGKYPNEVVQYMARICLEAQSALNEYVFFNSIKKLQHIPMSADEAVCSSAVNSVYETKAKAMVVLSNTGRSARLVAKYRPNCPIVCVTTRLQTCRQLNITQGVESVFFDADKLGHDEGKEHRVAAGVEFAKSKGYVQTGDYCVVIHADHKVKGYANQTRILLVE
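ATP generated from ADP (0.1 mM) and PEP (0.5 mM) by 0.1 nM LmPK over 1 h at room temperature (pH 7.2 imidazole buffer) was detected by coupled luciferase luminescence. Values were normalized to uninhibited and no-enzyme wells.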
RE007 growth inh: qHTS Assay for Inhibitors of the HIV-1 protein Vpr. S. pombe RE007 Vpr strain, BacTiter-Glo ATP luminescence, 24 h. Potency, µM (doses to about 92.2 µM), for the others: at the top dose activity change, negative = less growth, most hits filed as inhibitors. actives 0.21% (n = 360,000); active = well fitted falling curve with a large enough effect; inconclusive = small, poorly fitted or top-dose-only effect; inactive = no such curve, though single readings can be large or run the other way; also: % is scaled to controls: 0 for no effect and ±100 for the full control effect; nearly all actives have a fitted effect of over 50% in size
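Fission yeast strain RE007, carrying one chromosomally integrated HIV-1 vpr copy, was seeded at OD 0.01 in PMG+AL medium with 23 nL pinned compound. After 24 h at 30 °C and 99% humidity, viability was read by BacTiter-Glo luminescence.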
Tb PYK inh: qHTS of Trypanosoma Brucei Inhibitors. TbPYK enzyme, Kinase-Glo Plus ATP luminescence, 45 min. pyruvate kinase (Trypanosoma brucei), Q57TT1. Potency, µM (series often up to 76.8 µM), for inactives: top-dose activity, negative = inhibition, most hits filed as inhibitors. actives 0.12% (n = 410,000); also: % is scaled to controls: 0 for no effect and ±100 for the full control effect; nearly all actives have a fitted effect of over 50% in size
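Readout: single end-point luminescence (Kinase-Glo Plus, 10 min). Reaction conditions were TbPYK/substrate plus 130 uM ADP, 45 min at RT, pH 7.2 TEA buffer. No-enzyme wells served as controls, and data were normalized before concentration-response fitting.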
Active calls of the source: *; ? = inconclusive; nt = not tested or not shown; [ ] = remark or other dose. Rows were chosen to be rich in hits. Some 3.3% of all compounds tested hit in one or more screens of this group. Unless noted, calls follow the shape of the dose curve; as a rule, active = well fitted curve in the direction sought with a large enough effect; inconclusive = small, poorly fitted or top-dose-only effect, or another doubt; inactive = no such curve, though single readings can be large; an effect the other way counts as inactive or inconclusive. Potency is read from the fitted curve at half-maximal effect.

SMILES	SARS PLP yeast	Sm TGR block	NS1 function inh	LmPK inhibitor	RE007 growth inh	Tb PYK inh
CCOC(=O)c1c(NC(C)=O)c2c3c(sc2n1Cc1ccc(Cl)cc1)CCCC3	nt	-4.2%	nt	nt	nt	2.5%
O=C(CC1Oc2ccccc2NC1=O)NCc1ccccc1 (stereo not drawn)	2.1%	0.0%	3.7%	-2.5%	2.4%	1.0%
CCOC(=O)C1C(=O)N(C)C2(C)CC1c1ccccc1O2 (stereo not drawn)	2.7%	-21.9%	-2.2%	10.1%	-11.6%	1.6%
O=C1NC(c2cccs2)Nc2sc3c(c21)CCCC3 (stereo not drawn)	-3.4%	28.2µM*	-22.4%	-4.3%	-2.7%	?
Clc1ccc(/C=C/c2ncc[nH]2)c(Cl)c1	-7.4%	1.2%	-79.0%	-3.7%	-17.7%	-8.2%
Cn1c(-c2ccccc2)cnc1SCC(=O)NCc1ccco1	0.7%	39.8µM*	-6.6%	0.0%	5.4%	2.6%
N#Cc1c(C(F)(F)F)cc(-c2cccs2)nc1SCC(=O)Nc1ccc(F)cc1	nt	-0.6%	nt	nt	nt	-13.8%
Cc1c(N)c(C)c([N+](=O)[O-])c(C)c1[N+](=O)[O-]	0.1%	0.0%	7.8%	8.8%	-3.7%	3.8%
Cc1ccc(C(=O)C2=C(O)C(=O)N(Cc3ccco3)C2c2cccc(Br)c2)o1 (stereo not drawn)	3.3%	11.2µM*	?	3.5%	-5.4%	-3.7%
O=C(N/N=C\C=C\c1ccc([N+](=O)[O-])o1)c1cccs1	-6.5%	10µM*	-45.2%	1.0%	-9.8%	1.3%
Cc1cccc(-c2noc(CCCC(=O)NCc3ccco3)n2)c1	nt	-2.0%	nt	nt	nt	-1.3%
Cc1cccc(NC(=O)CCNS(=O)(=O)c2ccc3c(c2)CCCC(=O)N3)c1C	nt	-0.1%	nt	nt	nt	0.6%
CCOC(=O)c1c(/N=C/c2c(O)n(-c3ccccc3F)c(=S)[nH]c2=O)sc2c1CCCC2	9.7%	11.2µM*	-1.9%	2.9%	-16.8%	-22.4%
CCOC(=O)NC1c2ccccc2Oc2ccccc21	-0.1%	16.2%	-1.3%	-0.2%	8.1%	-0.8%
COc1ccc(C2=NO[C@@H]3C(=O)N(c4ccc(C)cc4C)C(=O)[C@H]23)cc1OC	-13.4%	11.2µM*	-106.4%	0.0%	?	-10.2%
CCOC(=O)c1[nH]c(=S)n(-c2ccccc2)c1C(=O)OCC	nt	nt	nt	nt	-3.7%	2.51µM*
CC[N+](C)(CC)CCC(c1ccccc1)C1CCCCC1 (stereo not drawn)	-2.1%	17.8µM*	2.6%	1.1%	-21.4%	-1.4%
COC(=O)c1ccc(S(=O)(=O)NCc2ccco2)n1C	1.7%	35.5µM*	4.4%	-1.6%	0.2%	-5.0%
Cc1cc(C)cc(NC(=O)C(NS(=O)(=O)c2cccc3nsnc23)c2ccccc2)c1 (stereo not drawn)	nt	-1.4%	nt	nt	nt	0.7%
CCc1ccc(Nc2ccc3nonc3c2[N+](=O)[O-])cc1	nt	nt	nt	nt	4.8%	-0.7%
CCOC(=O)C1=C(C)N=c2s/c(=C\c3ccncc3)c(=O)n2C1c1ccc2c(c1)OCO2 (stereo not drawn)	1.3%	-14.1%	-111.8%	0.8%	6.4%	-12.3%
CCOC(=O)N1CCC(NC(=O)CS(=O)(=O)Cc2nc(-c3cccc(OC)c3)oc2C)CC1	-5.8%	1.4%	-0.8%	3.0%	12.5%	-3.9%
COc1ccc(CN2CCc3ccc(NC(=O)CCc4ccccc4OC)cc3C2)c(O)c1	-1.4%	-27.1%	5.8%	-0.1%	-5.0%	5.0%
Cc1nn(-c2ccccc2)c(-n2cccc2)c1C(=O)N1CCN(c2ccccc2)CC1	nt	2.7%	nt	nt	nt	0.3%
O=C(CCSCCC(=O)N1CCCC1)N1CCCC1	-1.2%	39.8µM*	-17.4%[9.22 µM]	0.4%	-25.6%	3.2%
C=CCn1c(O)c(CN2CCN(Cc3ccccc3)CC2)c(C)c(C#N)c1=O	10.8%	44.7µM*	2.3%	0.8%	16.2%	2.9%
COC(=O)C1=C(C)N(CCc2ccc(OC)c(OC)c2)C(=O)/C1=C\c1ccc(O)cc1	-14.1%	28.2µM*	0.5%	1.0%	nt	-12.9%
Cc1ccc(C2CC(=O)Oc3cc(O)ccc32)cc1 (stereo not drawn)	6.8%	2.3%	0.1%	-0.9%	-23.5%	1.0%
